“And” between values parts separate entries of the source, which are not always exact repeats. Identical values can stand only once. This is part of a sample that, as a whole, favours compounds with a hit. Of some 83,000 tested, about 20% had one in any assay.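 Cells were grown in 96-well plates and exposed to the test compound at a single concentration for 48 hours; results are reported as percent growth, with values below 10 considered active.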 The source made the active and inactive calls.
Legend:
Assay in all cases: NCI-60 one-dose screen, 48 h (100 = growth as untreated, 0 = no growth, -100 = all killed)
Details in all cases: 10 µM unless noted
NCI-H226 lung = test system: NCI-H226 lung
HOP-62 NSCLC = test system: HOP-62 NSCLC
NCI-H460 lung = test system: NCI-H460 lung
HOP-92 NSCLC = test system: HOP-92 NSCLC
NCI-H522 lung = test system: NCI-H522 lung
A549/ATCC NSCLC = test system: A549/ATCC NSCLC
786-0 renal = test system: 786-0 renal
COLO 205 colon = test system: COLO 205 colon
NCI-H322M lung = test system: NCI-H322M lung

Row | Structure (SMILES) | growth (NCI-H226 lung) | growth (HOP-62 NSCLC) | growth (NCI-H460 lung) | growth (HOP-92 NSCLC) | growth (NCI-H522 lung) | growth (A549/ATCC NSCLC) | growth (786-0 renal) | growth (COLO 205 colon) | growth (NCI-H322M lung)
1 | N=C1N=C(N)CS1 | 96.9% (inactive) | 107% (inactive) | 103% (inactive) | 99.5% (inactive) | 103% (inactive) | 96.6% (inactive) | 103% (inactive) | 113% (inactive) | 
2 | CNC(=O)c1cccnc1 | 107% (inactive) |  | 109% (inactive) | 109% (inactive) | 91.4% (inactive) | 92.8% (inactive) | 99.6% (inactive) | 121% (inactive) | 110% (inactive)
3 | CC1(C)C2CCC1(CS(=O)(=O)O)C(=O)C2 (stereo not drawn) |  | 101% (inactive) |  |  |  |  |  |  | 
4 | CC(C)Oc1ccc2cc(-c3nn(CC4CCNCC4)c4ncnc(N)c34)ccc2c1 | 97.6% (inactive) and 63.7% (inactive) | 79.8% (inactive) and 53.2% (inactive) | 102% (inactive) and 15.8% (inactive) | 66.1% (inactive) and -1.47% (active) | 87.2% (inactive) and -28% (active) | 80.1% (inactive) and 16.9% (inactive) | 89.3% (inactive) and -32.9% (active) | 74.4% (inactive) and -47.7% (active) | 89.8% (inactive) and 53.9% (inactive)
5 | NC(=S)NS(=O)(=O)c1ccc(N)cc1 | 96% (inactive) | 96.7% (inactive) | 109% (inactive) | 103% (inactive) | 102% (inactive) | 101% (inactive) | 105% (inactive) | 108% (inactive) | 
6 | O=[N+]([O-])c1ccc(/C=N\NC(=S)Nc2ccc(F)cc2)cc1 | 105% (inactive) and 91.1% (inactive) |  | 95.3% (inactive) and 87% (inactive) | 107% (inactive) and 75.7% (inactive) | 95% (inactive) and 104% (inactive) | 82.1% (inactive) and 90.9% (inactive) | 105% (inactive) and 98.5% (inactive) | 104% (inactive) and 103% (inactive) | 86.6% (inactive) and 97.9% (inactive)
7 | O=C(CCc1ccc(O)cc1)N/N=C/c1cc(Br)ccc1O | 95.1% (inactive) | 62.7% (inactive) | 29.7% (inactive) | 80.7% (inactive) | 77.5% (inactive) | 47.6% (inactive) | 42% (inactive) | 92% (inactive) | 38.9% (inactive)
8 | O=CC(O)C(O)C(O)CO (stereo not drawn) | 93.9% (inactive) and 101% (inactive) | 114% (inactive) and 97.6% (inactive) | 98.7% (inactive) and 111% (inactive) | 119% (inactive) | 33.4% (inactive) | 102% (inactive) | 104% (inactive) and 97.6% (inactive) | 97.7% (inactive) and 106% (inactive) | 101% (inactive) and 96.6% (inactive)
9 | OCc1ccccn1 | 102% (inactive) | 115% (inactive) | 105% (inactive) | 108% (inactive) | 94.9% (inactive) | 102% (inactive) | 104% (inactive) | 127% (inactive) | 105% (inactive)
10 | Cc1ccc(-c2noc(C)n2)cc1 | 93.8% (inactive) | 100% (inactive) | 106% (inactive) | 92.1% (inactive) | 99.3% (inactive) | 93.6% (inactive) | 102% (inactive) | 113% (inactive) | 
11 | O=C1c2c(O)cc(O)cc2OC(c2ccc(O)c(O)c2)C1O (stereo not drawn) | 109% (inactive) | 110% (inactive) | 107% (inactive) | 108% (inactive) |  | 105% (inactive) |  | 119% (inactive) | 126% (inactive)
12 | CC(C)N=c1cc2n(-c3ccc(Cl)cc3)c3ccccc3nc-2cc1Nc1ccc(Cl)cc1 | 35.8% (inactive) and 20.1% (inactive) and -21.7% (active) | 55.8% (inactive) and 73.1% (inactive) and 42.9% (inactive) | 13.1% (inactive) and 13.2% (inactive) and -4.66% (active) | -2.5% (active) and -0.497% (active) | 9.58% (active) and -31.8% (active) | 20.2% (inactive) and 43.3% (inactive) and 16.1% (inactive) | 24.7% (inactive) and 9.68% (active) and -18.8% (active) | -7.57% (active) and -28.7% (active) | 26.9% (inactive) and -13.2% (active) and -0.542% (active)

— PubChem BioAssay (NCI)
